D2 ag-1: activates the human D2 dopamine receptor | AID 624465 | activation, % (concentration not given with the values) | hit rate 0.084% among 360,000 | P14416 | DiscoveRx PathHunter D2 beta-arrestin, luminescence, 90 min; 100% = 57 uM dopamine signal; in the data active = activation above about 40%; inconclusive = between about 15% and that limit
Target sequence (P14416 whole entry, looked up): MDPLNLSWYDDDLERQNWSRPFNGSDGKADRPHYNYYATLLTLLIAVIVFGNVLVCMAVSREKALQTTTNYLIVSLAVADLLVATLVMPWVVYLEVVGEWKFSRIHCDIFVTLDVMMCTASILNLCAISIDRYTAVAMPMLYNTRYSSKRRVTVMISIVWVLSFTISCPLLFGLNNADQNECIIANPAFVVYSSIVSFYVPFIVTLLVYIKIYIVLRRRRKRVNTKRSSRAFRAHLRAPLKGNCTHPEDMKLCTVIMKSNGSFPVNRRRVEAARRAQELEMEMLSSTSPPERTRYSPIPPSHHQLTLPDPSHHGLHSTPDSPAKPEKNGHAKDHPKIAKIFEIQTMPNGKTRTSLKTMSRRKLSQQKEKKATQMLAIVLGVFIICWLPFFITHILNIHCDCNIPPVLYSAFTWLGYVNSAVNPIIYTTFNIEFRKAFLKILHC
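DiscoveRx PathHunter D2 beta-arrestin cells (2,100/well) attached overnight, then compound-stimulated 90 min at 37 C in HBSS/10 mM HEPES/0.1% Tween-20 buffer; beta-galactosidase complementation read by luminescence after 1 h at ambient temperature. Dopamine 57 uM final (EC100) as control.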
D2 ag-2: agonists of human D2 dopamine receptor | P14416 | HEK293 T-REx D2 cells, calcium flux agonist mode | activation, % at 2 µM | hit rate 0.53% among 340,000 | AID 485358;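 active = activation over 3 SD above normal in the single-dose calcium agonist read, cut at about 30% in these data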; note: 0% is about no effect
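In this primary screen, compounds producing a positive calcium signal within 180 s of addition to tetracycline-induced, force-coupled HEK293 Trex D2 cells are flagged; cells are dye-loaded with a no-wash calcium kit beforehand.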
D2 PAM-1: positively modulates the human D2 dopamine receptor allosterically; potentiation, % at 10 µM; hit rate 0.34% among 340,000; AID 485347; HEK293 T-REx D2, calcium flux, EC20 dopamine potentiation;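 active = potentiation over 3 SD above the plate norm, cut at about 30% in these data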; note: 0% is about no effect
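Calcium flux readout, no-wash dye, 1 read/s. Inducible HEK293 Trex D2 line, overnight 30 C. Compound alone 180 s (agonist flags), then EC20 dopamine, another 180 s to score potentiation.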
D2 PAM-2: potentiates the human D2 dopamine receptor allosterically; potentiation, % (test concentration not listed); DiscoveRx D2 beta-arrestin cells, luminescence, 90 min; 100% = 57 uM dopamine signal; hit rate 0.23% among 360,000; in the data active = potentiation above about 50%; inconclusive = mostly about 30% to 49%
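PathHunter D2 cells, attached overnight at 37 deg C, received compound in DMSO plus dopamine at EC20 (50 nM final) for 90 min at 37 deg C. Beta-arrestin recruitment was read as luminescence after 1 h with detection reagent at ambient temperature.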
D2 antagonist: antagonists of human D2 dopamine receptor | P14416 | HEK293 TREx D2 cells, calcium flux, dopamine EC80 | inhibition, % at 10 µM | hit rate 2% among 340,000; in the data active = inhibition above about 30%; inactive = below that, where a call was filed; note: 0% is about no effect
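Cells plated overnight at 30 C with tetracycline; no-wash calcium dye, 30–90 min RT; 10 s baseline; compound pinned; 180 s read; EC80 dopamine added; another 180 s read.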
D3 ag: D3 receptor agonism confirmed, beta-arrestin readout; DiscoveRx D3 beta-arrestin cells, luminescence, 90 min; AID 720506; Potency, µM (series often up to 76.9 µM), without a hit: at the highest dose activation, usual class: activators; hit rate 4% among 2,300; shares compounds with D2 ag-2;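 note: potency is the fitted concentration of half-maximal effect; 100% = dopamine control response; nearly all actives have a fitted effect of over 70% in size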
D2 ag-3: counter-screen for D3 agonists: human D2 dopamine receptor agonism; shares compounds with D2 ag-2; DiscoveRx PathHunter D2 beta-arrestin, luminescence, 90 min; response scale: percent relative to full dopamine signal; Potency, µM (doses to about 76.9 µM), without a hit: top-dose activation, hits mostly activators; hit rate 5.9% among 2,300; AID 720507; note: potency is the fitted concentration of half-maximal effect; % of control where 0% means no effect; nearly all actives have a fitted effect of over 70% in size
The depositor's hits bear a star. Rows were chosen to be rich in hits. Some 2.4% of all compounds tested hit in one or more screens of this group. Unless noted, calls come from the whole dose curve; as a rule, active = well fitted activation curve with a large enough effect; inconclusive = small, poorly fitted or top-dose-only effect; inactive = flat fitted curve, though single readings scatter.

What do the screens show for `Oc1cc2c(cc1CN1CCN(c3ccccc3F)CC1)OCO2`?
D2 ag-1: 14.3; D2 ag-2: 66.2*; D2 PAM-1: -28.7; D2 PAM-2: -10.1; D2 antagonist: 76.4*; D3 ag: -3.2%; D2 ag-3: 27.2%

Results for Cc1cc(C)cc(N2C(=O)NC(=O)/C(=C\c3cccn3-c3ccccc3)C2=O)c1 ?
D2 ag-1: -3.0; D2 ag-2: 4.3; D2 PAM-1: 19.1; D2 PAM-2: -1.5; D2 antagonist: -6.3

Results for O=C(CN1CC=C(c2ccccc2)CC1)NC(=O)NCc1ccco1 ?
D2 ag-1: 5.9; D2 ag-2: 54.1*; D2 PAM-1: -16.6; D2 PAM-2: -9.1; D2 antagonist: 39.6*; D3 ag: 12.5%; D2 ag-3: 14.1%

How did CCN(CC)S(=O)(=O)c1cc(NC(=O)C(C)N2CC=C(c3ccccc3)CC2)ccc1C (stereo not drawn) do in these assays?
D2 ag-1: inconclusive; D2 ag-2: 44.3*; D2 PAM-1: -25.8; D2 PAM-2: -15.4; D2 antagonist: 13.9; D3 ag: 20.4%; D2 ag-3: inconclusive

How did Clc1ccccc1CN1CCN(c2ccccc2)CC1 do in these assays?
D2 ag-1: inconclusive; D2 ag-2: 67.8*; D2 PAM-1: -26.1; D2 PAM-2: 6.8; D2 antagonist: 68.2*; D3 ag: 0.5%; D2 ag-3: inconclusive

What do the screens show for `CN1CCN(c2cc([N+](=O)[O-])ccc2Cl)CC1`?
D2 ag-1: -4.0; D2 ag-2: 0.6; D2 PAM-1: -32.8; D2 PAM-2: -8.8; D2 antagonist: 69.4*

What do the screens show for `CCN(CC)C(=O)c1ccc(NC(=O)CCn2nc(-c3ccc(C)cc3)c3ccccc3c2=O)cc1`?
D2 PAM-1: 16.0

Results for O=[N+]([O-])c1ccc(CN2CC=C(c3ccccc3)CC2)cc1 ?
D2 ag-1: -0.9; D2 ag-2: 77.7*; D2 PAM-1: -49.5; D2 PAM-2: -20.6; D2 antagonist: 89.1*; D3 ag: 5.1%; D2 ag-3: 10.3%

What do the screens show for `COC(=O)C1=C(c2ccc(F)cc2OCc2ccccc2)C[C@@H]2CC[C@H]1N2C(=O)NCc1ccccc1Br`?
D2 ag-1: -11.6; D2 ag-2: 0.1; D2 PAM-1: -14.8; D2 PAM-2: -9.6; D2 antagonist: -5.7; D3 ag: -10.9%; D2 ag-3: -3.0%

How did COC(=O)C1=C(c2ccc(-c3ccccc3)c(F)c2)C[C@@H]2CC[C@H]1N2C(=O)N1CCCCC1 do in these assays?
D2 ag-1: -1.4; D2 ag-2: 0.5; D2 PAM-1: -4.1; D2 PAM-2: -17.4; D2 antagonist: -5.4; D3 ag: -8.7%; D2 ag-3: 10.8%

How did CCc1ccc(-n2nc(C)c3c2NC(=O)CSC3c2ccc(C(=O)OC)cc2)cc1 (stereo not drawn) do in these assays?
D2 ag-2: -1.3; D2 PAM-1: -2.0

What do the screens show for `COC(=O)C1=C(c2ccc(F)cc2OCc2ccccc2)C[C@@H]2CC[C@H]1N2C(=O)NCc1ccccc1C(F)(F)F`?
D2 ag-1: -3.0; D2 ag-2: 0.1; D2 PAM-1: 4.5; D2 PAM-2: -9.7; D2 antagonist: -5.6

Results for COc1ccc(-c2nc(CN3C(=O)CN=C(c4ccccc4)c4cc(Cl)ccc43)c(C)o2)cc1 ?
D2 ag-2: 1.4

Results for CCSc1nnc(NC(=O)c2cccn(Cc3ccccc3Cl)c2=O)s1 ?
D2 ag-2: 1.3; D2 PAM-1: 11.8

Results for CC(CCc1ccccc1)NCCC#N (stereo not drawn) ?
D2 ag-1: 10.1; D2 ag-2: 76.7*; D2 PAM-1: -26.4; D2 PAM-2: 5.6; D2 antagonist: 16.1; D3 ag: inconclusive; D2 ag-3: 23.5%

How did CN1CCCC(C(=O)c2ccccc2)C1 (stereo not drawn) do in these assays?
D2 ag-1: -0.4; D2 ag-2: 42.5*; D2 PAM-1: -13.7; D2 PAM-2: -3.1; D2 antagonist: 30.2*; D3 ag: 14.6%; D2 ag-3: 11.1%

Results for Cc1cc(-n2c(/C=C/c3ccc(Br)s3)nc3ccccc3c2=O)ccc1Br ?
D2 PAM-1: -13.1

How did CCCCc1ccc(NC(=O)c2cccn(Cc3ccc(Cl)cc3)c2=O)cc1 do in these assays?
D2 PAM-1: -3.5

How did Cc1ccccc1-n1c(/C=C/c2ccccc2F)nc2ccccc2c1=O do in these assays?
D2 ag-2: -1.0; D2 PAM-1: 1.1

Results for NC1CCc2cc(O)c(O)cc2C1 (stereo not drawn) ?
D2 ag-1: 100.0*; D2 ag-2: 90.6*; D2 PAM-1: -28.0; D2 PAM-2: 103.1*; D2 antagonist: 100.7*; D3 ag: 0.0224µM*; D2 ag-3: 0.0141µM*

What do the screens show for `COc1ccc2[nH]cc(CCNCc3cccnc3)c2c1`?
D2 ag-1: 3.1; D2 ag-2: 0.0; D2 PAM-1: -12.5; D2 PAM-2: -1.2; D2 antagonist: -7.7

What do the screens show for `Cc1ccc(Cn2cccc(C(=O)Nc3nnc(C)s3)c2=O)cc1`?
D2 ag-2: 20.1; D2 PAM-1: 8.9

Results for O=C(CCN1C(=O)COc2ccccc21)N1CCC2(CC1)OCCO2 ?
D2 ag-1: 1.4; D2 ag-2: 55.8*; D2 PAM-1: -18.6; D2 PAM-2: 0.4; D2 antagonist: -0.2; D3 ag: -7.7%; D2 ag-3: -4.3%

How did Cc1ccccc1-c1nc(CN2C(=O)CN=C(c3ccccc3)c3ccccc32)c(C)o1 do in these assays?
D2 ag-2: 8.6; D2 PAM-1: -3.2

What do the screens show for `COc1c2c(cc3c1OCO3)CC[N+](C)=C2`?
D2 ag-1: -1.5; D2 ag-2: 22.6; D2 PAM-1: -13.7; D2 PAM-2: -3.7; D2 antagonist: -9.5; D3 ag: -8.5%; D2 ag-3: -6.2%

What do the screens show for `COc1ccccc1N1CCN(Cc2cnc(-c3ccccc3)[nH]2)CC1`?
D2 ag-1: -3.0; D2 ag-2: -0.3; D2 PAM-1: -12.6; D2 PAM-2: -20.6; D2 antagonist: 57.1*

How did CN1CCN(c2ccc([N+](=O)[O-])c(N)c2)CC1 do in these assays?
D2 ag-1: -4.8; D2 ag-2: 0.0; D2 PAM-1: -10.4; D2 PAM-2: -18.6; D2 antagonist: -1.1

What do the screens show for `CCn1cc(C=C2C(=O)NC(=O)NC2=O)c2ccccc21`?
D2 ag-1: -2.5; D2 ag-2: 1.1; D2 PAM-1: -1.3; D2 PAM-2: 3.4; D2 antagonist: 37.9*

What do the screens show for `Cn1c(=O)oc2cc(S(=O)(=O)NCCN3CCN(c4ccccc4)CC3)ccc21`?
D2 ag-1: -2.0; D2 ag-2: 71.5*; D2 PAM-1: -17.3; D2 PAM-2: -13.5; D2 antagonist: 65.2*; D3 ag: 24.2%; D2 ag-3: inconclusive

High-throughput results (PubChem)
